Experimental data as given in PubChem BioAssay (Tox21).
Records with an inconclusive call do not appear. Unmarked numbers belong to inactive results. Active and inactive are the calls of the source. Calls come from the whole dose curve; as a rule, active = well fitted activation curve with a large enough effect in the signal ratio in the repeat runs (not every such curve was filed as active); inconclusive = weak or mixed curves, or effect the other way; inactive = flat fitted curve, though single readings scatter; the % refers to the signal ratio.

test: qHTS assay to identify small molecule agonists of the endoplasmic reticulum stress response signaling pathway (AID 1159516); settings: ESRE-bla HeLa, ER stress beta-lactamase reporter, 5 h; series mostly up to 61 µM; activation: at the top concentration
From the text: National Center for Advancing Translational Sciences [NCATS]
NIH Chemical Genomics Center [NCGC]
U.S. Environmental Protection Agency [EPA]
National Institutes of Environmental Health Sciences [NIEHS]
National Toxicology Program [NTP]
U.S. Food and Drug Administration [FDA]
Endoplasmic Reticulum (ER) plays an important role in cellular signaling, protein folding/maturation, stress response, lipid biosynthesis, calcium storage and release etc. Under stress conditions, proteins in ER misfold or unfold, and leading to the expression of ER stress responsive genes. ER stress has been associated with a variety of pathophysiological conditions such as cancer, inflammation, neurodegenerative diseases, diabetes, ischemic heart disease etc. To identify the compounds that induce ER stress response, an ER stress reporter cell line, CellSensor ESRE-bla HeLa (Life Technologies, Carlsbad, CA) containing a beta-lactamase reporter gene under control of the Endoplasmic reticulum Stress Response Element (ESRE) was used to screen Tox21 10K compound library.
Tox21 Assay Protocol Summary:
ESRE-bla HeLa cells were dispensed at 1,500 cells/6 uL of assay medium per well into black wall/clear-bottom 1536-well plates using a Multidrop Combi (ThermoFisher Scientific, Waltham, MA) dispenser. After the assay plates were incubated at 37 C and 5% CO2 for an overnight, 23 nL of compounds dissolved in DMSO, positive controls or DMSO only was transferred to the assay plate by a Pintool station (Kalypsys, San Diego, CA). The assay plates were incubated at 37 C and 5% CO2 for 5 hr. One uL of LiveBLAzer B/G FRET substrate (Life Technologies) was added using a Flying Reagent Dispenser (Aurora Discovery, San Diego, CA) and the plates were incubated at room temperature for 2 hr. Fluorescence intensity (405 nm excitation, 460 nm and 530 nm emissions) was measured using an Envision plate reader (PerkinElmer, Shelton, CT).
% is set by controls: 0 for no effect and ±100 for the full control effect; potency is the fitted concentration of half-maximal effect.

| Compound | activation | Potency |
| --- | --- | --- |
| Cc1ccc(C(=O)O)cc1 | -0.641% [at 78.8 µM] |  |
| O=S(=O)(O)c1ccc(N=Nc2c(O)ccc3ccccc23)cc1 | 2.46% |  |
| O=C(O)O | -2.74% [at 6.95 µM] |  |
| C=CCn1c(=O)n(CC=C)c(=O)n(CC=C)c1=O | -4.65% |  |
| CCC(CC)C(C)CCOC(C)=O (stereo not given) | 0.738% |  |
| CCc1oc2ccccc2c1C(=O)c1cc(I)c(O)c(I)c1 | -3.07% |  |
| NC(=S)NC(N)=S | 0.298% |  |
| CCOC(=O)c1ccc(C2CCC(NC[C@H](O)COc3ccc(O)c(NS(C)(=O)=O)c3)CC2)cc1 (stereo not given in full) | -6.85% |  |
| Sc1nc2ccccc2s1 | 1.65% |  |
| COc1cccc(OC)c1C(=O)O | 0.76% |  |
| COc1cc(S(=O)(=O)O)c(C)cc1N=Nc1c(O)ccc2cc(S(=O)(=O)O)ccc12 | -0.461% |  |
| O=C(O)c1cccc(C(F)(F)F)c1 | -1.5% |  |
| CC(N=C(NC#N)Nc1ccncc1)C(C)(C)C (stereo not given) | -0.685% |  |
| CC(C)(C)C1CCC(=O)CC1 | 7.08% |  |
| CCCCOC(=O)CO | -0.772% |  |
| CCCCCC(C)OC(=O)COc1ccc(Cl)c2cccnc12 (stereo not given) | -0.906% |  |
| C#C[C@]1(OC(C)=O)CC[C@H]2[C@@H]3CCC4=C[C@@H](OC(C)=O)CC[C@@H]4[C@H]3CC[C@@]21C | -7.9% |  |
| CC(=O)CC(=O)Nc1ccc(S(=O)(=O)O)cc1 | 1.29% |  |
| CN(C)Cc1cc(C(C)(C)C)c(O)c(C(C)(C)C)c1 | -0.214% |  |
| CC1(C)CC(O)CC(C)(C)N1 | 0.88% [at 78.8 µM] |  |

| Compound | activation | Potency |
| --- | --- | --- |
| FC(F)(F)c1cccc(Cl)c1 | -2.94% |  |
| C=C(CC)C(=O)c1ccc(OCC(=O)O)c(Cl)c1Cl | 8.54% |  |
| Cc1c(F)c(N2CCNC(C)C2)cc2c1c(=O)c(C(=O)O)cn2C1CC1 (stereo not given) | 3.47% |  |
| Clc1ccnc(Cl)n1 | -2.08% [at 78.8 µM] |  |
| CC(C)CCCCCOC(=O)CCS | 4.05% |  |
| O=C(O)[C@H](O)[C@@H](O)[C@H](O[C@@H]1O[C@H](CO)[C@H](O)[C@H](O)[C@H]1O)[C@H](O)CO | 3.49% |  |
| O=C(Nc1ccc2c(O)c(N=Nc3ccc(N=Nc4ccc(S(=O)(=O)O)cc4)cc3)c(S(=O)(=O)O)cc2c1)c1ccccc1 | -2.96% |  |
| CN(C)CCN1CCN(c2cccc(Cl)c2)C1=O | 3.13% |  |
| CCc1ccc(Br)cc1 | -0.168% [at 78.8 µM] |  |
| CN(C)C(=O)COC(=O)Cc1ccc(OC(=O)c2ccc(N=C(N)N)cc2)cc1 | -1.07% |  |
| Nc1cc(Cl)c(O)c(Cl)c1 | -0.62% |  |
| OC[C@H]1O[C@H](O[C@H]2O[C@H](CO)[C@@H](O)[C@H](O)[C@H]2O)[C@H](O)[C@@H](O)[C@@H]1O | -3.31% [at 78.8 µM] |  |
| Nc1ccc(NCCO)c([N+](=O)[O-])c1 | -0.4% |  |
| CN1CCN(Cc2cc(-c3ccc4[nH]c(=O)oc4c3)co2)[C@@H](c2ccc(F)cc2)C1 | 8.07% |  |
| COC(=O)Nc1nc2ccc(C(=O)c3ccccc3)cc2[nH]1 | -4.06% |  |
| OC[C@@H](O)[C@@H](O)CO | -2.52% |  |
| Cc1c2ccccc2c(C)c2c1ccc1ccccc12 |  | 43.2 µM (active) |
| COc1c(C)c2c(c(O)c1C/C=C(\C)CCC(=O)OCCN1CCOCC1)C(=O)OC2 | -1.9% |  |
| Cc1ccc(N/N=c2\c(=O)cc/c(=N\Nc3ccc(S(=O)(=O)O)cc3)c2=O)c(C)c1 | -0.0138% |  |
| CN1CCCCC1CCN1c2ccccc2Sc2ccc(S(C)=O)cc21 (stereo not given) | 2.21% |  |
